The values that follow come from PubChem BioAssay (NCI).

About 83,000 compounds went through this panel and 20% of them were active in at least one assay; those are over-represented in the sample as a whole.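 Cells were grown in 96-well plates and exposed to the test compound at a single concentration for 48 hours; results are reported as percent growth, with values below 10 considered active.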 Activity calls are given as the source filed them.

For the test, the system named is HL-60(TB) leukemia. Description: NCI-60 one-dose screen, 48 h (100 = growth as untreated, 0 = no growth, -100 = all killed). The note with it: 10 µM unless noted.
Regarding `O=C(/C=C/c1cccc(C(F)(F)F)c1)Nc1cccc(C(F)(F)F)c1`, the growth was 38.3% (inactive).

As to `CC(=O)c1ccc(Nc2nc(SCC(C)C)nc(-c3ccccc3)c2C#N)cc1`, the growth was 101% (inactive). Take `Nc1cc(-c2c[nH]c3ccc(F)cc23)nc2cc(-c3c[nH]c4ccc(F)cc34)nn12`: the growth was -37.6% (active). `NS(=O)(=O)c1ccc(Nc2nc(Nc3ccccc3)nc(-n3nc(-c4ccccc4)cc3-c3ccccc3)n2)cc1`: the growth was 4.82% (active). As for `N#Cc1c(-c2ccc(Cl)cc2)nc2c(-c3ccccc3)c(Nc3ccccc3)nn2c1N`, the growth was 91.3% (inactive). Turning to `Cc1ccc(-c2cc(-c3cccc4ccccc34)n3c(n2)nc2ccccc23)cc1`, the growth was 7.27% (active).

Turning to `CC(C)NC(=O)c1cc(-c2ccc(NC(=O)Nc3ccc(N4CCOCC4)c(C(F)(F)F)c3)cc2)nc2cccnc12`, the growth was 12.6% (inactive). As to `O=C(CSc1cc[n+](CCCCO)c2ccccc12)n1ccc2ccccc21`, the growth is 106% (inactive). As for `C/C(=N\NC(=S)Nc1ccc(Br)cc1)c1cc2ccccc2oc1=O`, the growth was 1.53% (active). On to `CNC(=O)c1cc(Oc2ccc3nc(NC(=O)c4ccc(CN5CCCN(C)CC5)c(C(F)(F)F)c4)sc3c2)ccn1`, for which the growth is -65.2% (active).

Consider `O=C(CCl)Nc1ccc(NC(=O)c2cc(Cl)ccc2O)c(Cl)c1`, for which the growth is 49.3% (inactive).

Consider `C#CCn1cc(/C=N/Nc2nc(-c3ccc(Br)cc3)cs2)c2ccccc21`, for which the growth was 107% (inactive). The value for `CC1CC(=O)C2=C(C1)Nc1ccc(Br)cc1CC2c1c[nH]c2ccc(Br)cc12` (centres undefined) was 21.2% (inactive); that for `CCOC(=O)c1c(Nc2ccccc2)nn2c(N)c(C#N)c(-c3ccc(Cl)cc3)nc12` was 102% (inactive).
